# From the supplement of paper PMC6555819
# Assays:
# Assay in all cases: PBM binding z-score (relative to random genomic background probes); higher = stronger binding; sequences stand for … in GC…GCGATTGACAGCGTAGAATGAAGG
# [1] = test system: LXRa:RXRa (NR concentration 270 nM, RXRa partner concentration 90 nM)
# How it was run: (§1)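 Each nuclear receptor dimer, without ligand, was incubated for 1 h on custom Agilent 4×180K protein-binding microarrays. Binding was detected with antibodies against each partner (one per run), and scanned fluorescence was regression-normalized. The binding z-scores are referenced to random human genomic background probes.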
# [2] = test system: LXRa homodimer (NR concentration 270 nM)
# How it was run: as §1
# [3] = test system: LXRb homodimer (NR concentration 270 nM)
# How it was run: as §1
# [4] = test system: PPARg:RXRa (NR concentration 180 nM, RXRa partner concentration 90 nM)
# How it was run: as §1
# [5] = test system: PPARg:RXRa 270nM:90nM, anti-RXR (NR concentration 270 nM, RXRa partner concentration 90 nM)
# How it was run: as §1
# [6] = test system: PPARg:RXRa 30nM:10nM, anti-RXR (NR concentration 30 nM, RXRa partner concentration 10 nM)
# How it was run: as §1
# [7] = test system: PPARg:RXRa 90nM:30nM, anti-RXR (NR concentration 90 nM, RXRa partner concentration 30 nM)
# How it was run: as §1
# [8] = test system: PPARg:RXRa DBDmut IVT, anti-RXR (DBD mutation: RXRa K156A/R161A, NR concentration 270 nM, RXRa partner concentration 90 nM)
# How it was run: as §1
# [9] = test system: PPARa:RXRa (NR concentration 270 nM, RXRa partner concentration 90 nM)
# How it was run: as §1
Sequence,PBM binding z-score [1],PBM binding z-score [2],PBM binding z-score [3],PBM binding z-score [4],PBM binding z-score [5],PBM binding z-score [6],PBM binding z-score [7],PBM binding z-score [8],PBM binding z-score [9]
CGAACGAGGTCATGAGTTGATAGCAAATGCCGAT,5.51,0.616,0.023,7.55,6.94,4.16,5.98,5.48,
CCTAGTTGTTCAGGAGGTCACACACCGGATATGA,4.36,3.87,1.61,2.04,2.98,1.11,1.87,0.958,
TAGCCTAGGTCATACAGGGGCCAGTATAGAAAGC,3.34,0.359,0.751,2.36,2.35,0.845,1.62,1.94,
ATCGAAAGGTCGACGCGGTGAGTATACACCGTTT,3.4,-0.127,0.391,2.07,2.54,0.887,1.8,-0.0451,
CGTCCAAGGTCATAGGGGGTCAGTGAAGACAGAT,7.05,4.02,8.62,7.32,7.58,4.55,6.71,3.59,
TGAATGAGGTTAAATATCAGGGAACGTGGCGTCG,2.5,-0.0698,0.686,2.51,3.17,1.45,2.46,2.43,
GCTGCTAGGTCAACTGATGGCCAGCTAAAGCTCG,2.54,-0.17,-0.174,2.45,3.01,0.617,2.13,4.28,
AATAAAGGGTCATCGTAGGCCAGAGTACGCACAG,6.44,3.35,2.31,7.14,6.58,3.39,5.44,3.16,
TCTCGGAGGACACTAAAGGTCAGAGCTCGACATC,5.15,5.33,0.134,1.47,2.94,2.78,2.97,1.65,
ACTTAAGGGTCAACGAGGTTATAGCACGCGTATA,6.42,1.86,1.21,7.09,6.95,3.18,5.51,3.78,
TCTATTAGTTGATTAGGGCAACCGAAACAGCGGA,0.552,0.193,0.613,0.303,2.14,3.65,2.63,2.02,
TCTGCTAGGTCAACGATGGTCAGTTAATCTGCTA,2.65,-0.279,0.325,2.14,2.8,1.79,2.47,4.02,
CGTCAAAGGTCAGCAGGTCAGTGAAAGCGACGTG,6.48,2.22,1.28,8.46,7.84,4.46,7.02,4.94,
CGTCCAAGGTCACAGAGGTCAGTGAATGCCGAGT,6.12,5.07,1.08,7.01,6.54,3.38,5.63,4.6,
GCTTAAGGGTCAAAGGTTATAGCATGAATAGAAT,6.57,1.93,1.36,11.7,9.09,8.73,9.85,3.81,7.18
ATATGTAGGTTAGCTGGGGTCATTCACACTAGGC,5.86,3.53,1.66,5.47,5.14,2.95,4.69,6.87,
CCAACTGGGCCAAAAAGGTCATTGATGCCGATAA,4.4,3.17,0.337,3.08,4.09,1.65,3.3,4.24,
CGAACTAGGTCGCCAGGACAGTGAAGAGGTTGGA,0.158,-0.593,-0.928,2.71,2.49,0.111,1.62,5.94,2.09
CGTCCGAGGTCAAGGTCAGTGAAAGAGACTCGAA,6.22,1.31,1.54,7.82,7.45,3.9,6.47,4.18,
GATACGGGGTCAAGGCCAGAGTACGCGTATTGAT,6.02,0.0824,0.667,8.92,8.33,5.85,7.78,4.87,

Sequence,PBM binding z-score [1],PBM binding z-score [2],PBM binding z-score [3],PBM binding z-score [4],PBM binding z-score [5],PBM binding z-score [6],PBM binding z-score [7],PBM binding z-score [8],PBM binding z-score [9]
TAGCCGAGGTCATTCAGGGGCCAGTATAGAAAGC,6.28,2.47,2.89,6.14,5.81,2.43,4.55,1.75,
TATAAAGGGTCAAAGGCCAGAGTACGAATGTCGA,6.68,2.98,3.14,8.34,7.5,6.09,7.52,2.57,
GCTGCTAGGTCAACTGATGGTCACCTAAAGCTCG,3.3,0.787,0.117,3.2,3.59,0.832,2.56,5.16,
GCTAGTTGGTCAGTAAAATGTCACACACCGGTCG,0.173,-0.0317,-0.257,0.556,-0.103,-0.158,0.223,0.762,
ACTCGGTGGACAAAGGTCAGAGCTACGCCAGTGA,3.52,0.715,-0.512,6.18,6.42,5.2,6.63,0.195,
AGAATGGGGTTATACGTAGATCAGGGAAGAAAGT,2.95,0.583,2.07,3.69,4,1.39,3.03,4.84,
CGTCAAAGGTCAAGGTAACGTAACAGAAAGCAGC,,2.47,2.82,9.12,8.51,6.2,8.31,4.8,
CAAACTAGGTCAAGGTCTAAGTCGGTTTGTGCCA,2.44,0.318,0.246,8.27,7.05,5.25,6.46,8.12,
CCTTACGGGTCACGAGGTCATAGCACGACGAGCG,5.89,2.73,0.62,8.56,7.55,4.61,6.67,4.66,
AAAACAGGGTCATCGTAGGCCAGAGTACGCACAG,6.26,0.569,1.32,7.65,6.86,4.1,5.89,4.38,
CTATGTAGGTTAAGGGAGTCATTCAGTTTGAAAG,0.682,-0.134,,4.76,4.4,1.9,3.53,6.9,3.21
CCTTAGGGGTCACTGACAGGTTATAGCATTTGGA,6.55,1.33,0.926,9.33,8.43,5.34,7.46,4.82,
GATACAGGGTCGGCTAGAGGCCAGAGTATGGAAA,0.191,-0.632,-1.28,0.561,0.616,-0.167,0.215,-0.804,
CGAACTAGGTCGAGGACAGTGAATCTCCGCACGC,-0.0944,-0.716,-0.651,2.03,1.98,0.0747,1.23,5.71,
TCTCGGAGGACACCAAAGGTCAGAGCTCGACATC,4.25,3.82,-0.0325,2.04,3.71,2.56,3.22,1.47,
ATATGTAGGTTAAGCGTCATTCAGGTTGGTTCGC,1.08,0.422,0.251,6.75,6.77,5,6.63,7.13,
GGAACGAGGTCAAAGTTGATAGCATCTGTCGACG,5.98,1.61,2.26,,8.63,8.72,9.4,6.14,
TAGCCTAGTTCATTCAGGGGCCAGTATAGAAAGC,0.593,0.155,0.584,0.203,0.273,-0.157,0.0192,1.65,
CCTTACGGGTAACGAGGTTATAGCACGACGAGCG,0.424,-0.553,-0.211,1.49,1.14,0.156,0.641,1.07,
CAAACGAGGTCAAAGGTCAAAGTCGAGCCAACCA,,7.06,4.76,13.9,11.2,13.8,13.8,7.13,7.69

Sequence,PBM binding z-score [1],PBM binding z-score [2],PBM binding z-score [3],PBM binding z-score [4],PBM binding z-score [5],PBM binding z-score [6],PBM binding z-score [7],PBM binding z-score [8],PBM binding z-score [9]
CCTTAAGGGTCACGAGGTTATAGCACGACGAGCG,5.92,0.987,0.697,8.45,7.7,4.56,6.73,4.16,
CAAACCAGGTCAAAGGTCAAAGTCGAGCCAACCA,,5.78,3.31,13.2,10.7,11.3,12,6.71,7.46
CGTCAAAGGTCAAAGGTCAGTGAAGAGATGACGG,,5.49,4.46,11.4,9.58,9.03,10.4,5.34,
CAAAATAGGTCAAAGGTCAAAGTCGAGCCAACCA,,6.17,3.52,13.7,11.5,12.6,13.3,8.15,7.93
AGAATGAGGTCACCAAAGATCAGGGAAACGCTTG,6.5,1.08,0.991,8.68,8.01,5.4,7.63,7.14,
GGAACGAGGTCATTCGAGTTGATAGCATGGCGAT,6.43,1.91,1.68,6.59,6.55,3.27,5.58,5.42,
CGTCAAAGTTCAACTAAGGTCACGTAAAGCACGC,,8.57,2.98,6.26,6.88,3.49,5.51,1.14,
TTACCAAGGTGAACGGTCGTTGATGCACGCCTTG,0.744,-0.159,-0.974,1.77,2.8,1.17,2.35,2.31,
CAAACTAGGTCAAGAGGTCAAAGTTCGCTTCCCG,6.59,6.51,2.33,,9.13,7.44,10.1,8.34,
CGAACGAGGTCAAAGGACAGTGAAAGGCGACGTA,5.87,0.528,1.21,8.64,7.62,5.48,8.31,5.27,
CAAAATAGGTCACAGAGGTCAAAGTCCGTGCGTA,,7.45,2.61,9.92,8.39,6.56,8.55,7.62,
AATACGGGGTCACTAGGCCAGAGTAGGTACGAAT,6.53,2,2.47,,8.44,5.78,7.95,5.43,
AATACGGGGTCATCGTAGGCCAGAGTACGCACAG,,4.62,2.94,9.53,8.49,6.12,7.88,4.48,
CCTGCTAGGTCATGGTCAGCGAATCTACAGTATG,2.19,-0.0156,-0.255,2.7,2.69,0.687,1.77,4.64,
CGTCCAAGGTCAAGGTCAATGAAAGAGACTCGAA,6,1.82,1.11,7.25,6.84,3.28,5.67,3.68,
TCTGCTAGGTCATCGATGGTCAGCTAATCTGCTA,3.21,-0.333,-0.256,1.74,3.32,1.82,2.45,3.54,
AGAATGAGGTCATACGTAGATCAGGGAAGAAAGT,6,1.75,1.92,7.83,7.25,4.88,6.67,6.81,
AGAATGAGGTCATTAAGATCAGGGAATTGCGGTC,5.58,2.12,1.68,6.93,6.63,3.8,5.83,6.03,
